Pf growth 48h: Primary qHTS for delayed death inhibitors of the malarial parasite plastid, 48 hour incubation. P. falciparum luciferase growth in erythrocytes, 48 h. Potency, µM (titrated, usually from 28.7 µM), actives largely listed as inhibitors. 5.9% of 310,000 active
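Cell-based growth assay: transgenic P. falciparum expressing firefly luciferase, cultured in red cells within RPMI 1640 containing 0.5% w/v Albumax, 24 mM bicarbonate and gentamycin. A drop in luciferase activity indicates inhibition.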
Cycloheximide cs: Cycloheximide Counterscreen for Small Molecule Inhibitors of Shiga Toxin; cell reporter, cycloheximide protein synthesis inhibition counterscreen; max response, %; 12% of 300,000 active; AID 2314, 2010; in the data active = max response mostly above about 13%, no sharp cut-off; inactive = mostly below about 14%; note: read at 38.3 µM for the half of the compounds with a filed dose
Shiga inhibitor: A qHTS for Small Molecule Inhibitors of Shiga Toxin. Vero cells, Shiga toxin protein synthesis inhibition reporter. inhibition, % at 38.7 µM. 9.2% of 290,000 active; in the data active = inhibition mostly above about 28%, no sharp cut-off; inactive = mostly below about 43%
NS1 function inh: qHTS Assay for Inhibitors of Influenza NS1 Protein Function. Potency, µM (highest dose often 46.1 µM). 0.4% of 270,000 active; calls by dose curve; note: actives are rising curves; nearly all actives have a fitted effect of over 50% in size
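In this qHTS, NS1 from influenza A is expressed in budding yeast, where it slows growth. Cells are switched from glucose to 2% galactose medium (pH 6.0, -URA), treated with compound, and growth recovery is read at OD600.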
Pf growth 96h: Primary qHTS for delayed death inhibitors of the malarial parasite plastid, 96 hour incubation | AID 504834, 2011 | P. falciparum luciferase reporter growth, 96 h | Potency, µM (series often up to 28.7 µM), most hits filed as inhibitors | 6.9% of 320,000 active
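Delayed-death screen, second-generation endpoint: infected erythrocytes, 2% hematocrit, 0.05% parasitemia final; 96 hours at 37 C, 5% CO2; luciferase detection reagent; luminescence decrease equals reduced growth.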
FBPA Giardia inh: qHTS Assay for Inhibitors of Fructose-1,6-bisphosphate Aldolase from Giardia Lamblia; AID 2451, 2010; 0.71% of 290,000 active; Potency, µM (top dose mostly 59.6 µM), hits mostly inhibitors; purified Giardia FBPA; note: nearly all actives have a fitted effect of over 55% in size
Target sequence (A8B2U2 whole entry, looked up): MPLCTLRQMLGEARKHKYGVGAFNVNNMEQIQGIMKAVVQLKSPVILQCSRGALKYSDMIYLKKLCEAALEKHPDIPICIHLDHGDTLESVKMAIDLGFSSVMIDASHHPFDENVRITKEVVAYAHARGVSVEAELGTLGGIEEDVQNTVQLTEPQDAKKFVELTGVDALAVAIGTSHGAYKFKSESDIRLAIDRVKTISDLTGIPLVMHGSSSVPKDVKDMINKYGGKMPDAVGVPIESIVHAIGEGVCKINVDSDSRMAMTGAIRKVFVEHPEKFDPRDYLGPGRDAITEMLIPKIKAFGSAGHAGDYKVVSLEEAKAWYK
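40 nM FBPA preincubated 10 min at RT with compound (up to 57.5 uM final), then substrate plus GAPDH/TPI/NAD/arsenate coupling and diaphorase/resazurin added. Fluorescence read after 20 min at RT, 525/598 nm.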
A number is an active result; - = inactive; ? = inconclusive; . = not tested or not shown; [ ] = dose if it differs, or a comment. An excerpt weighted towards active compounds, which were near 21% of everything screened. Unless noted, calls come from the whole dose curve; as a rule, active = well fitted curve in the direction sought with a large enough effect; inconclusive = small, poorly fitted or top-dose-only effect, or another doubt; inactive = no such curve, though single readings can be large; an effect the other way counts as inactive or inconclusive.

SMILES	Pf growth 48h	Cycloheximide cs	Shiga inhibitor	NS1 function inh	Pf growth 96h	FBPA Giardia inh
Cc1cc(NCCO)nc(-n2nc(C)cc2C)n1	?	-	-	-	?	-
O=C(NCc1ccccc1)NC1CC2CCC(C1)N2Cc1ccco1 (stereo not given)	-	-	-	-	-	-
O=C(O)C(c1ccccc1)C(c1ccccc1)c1ccccc1 (stereo not given)	-	-	-	.	?	-
CCCCn1nc(C(=O)Nc2ccc3c(c2)OCCO3)c2ccccc2c1=O	?	.	.	.	6.6µM	.
O=C(Cn1ncc2c(=O)oc3ccccc3c21)N1CCc2ccccc2C1	-	-	-	-	-	-
Nc1ccc(N2CCOCC2)c2nonc12	-	-	-	-	12µM	2.8µM
CCC/C=C(\CCC)C(NS(=O)(=O)c1ccc(C(F)(F)F)cc1)c1ccc(-c2ccccc2)cc1 (stereo not given)	.	.	.	.	.	-
CCC(=O)Nc1ccc2c(c1)nc(CCNC(=O)c1ccco1)n2C	-	-	-	-	-	-
Cc1snc(S(=O)(=O)/C(C#N)=N/Nc2ccc(C(F)(F)F)cc2)c1C#N	.	-	-	-	-	-
CC1CC(C)CN(C(=O)C2CCN(S(=O)(=O)c3c(Cl)cccc3Cl)CC2)C1 (stereo not given)	-	-	-	-	?	.
CC1CCN(C(=O)COC(=O)c2ccc3c(c2)OCO3)CC1	-	34	82	.	-	-
CCCc1cc(=O)n2c(nc3ccccc32)[nH]1	?	18	-	-	.	-
O=[N+]([O-])c1ccc(/C=C/c2ccc3ccccc3n2)cc1	-	21	-	.	-	-
COc1ccccc1C(=O)/C=C/c1ccc(N2CCCCC2)c([N+](=O)[O-])c1	?	62	99	-	7.4µM	-
Cc1ccc(S(=O)(=O)N(CC(=O)N2CCN(c3ccccc3F)CC2)C2CCCCC2)cc1	.	-	-	-	10.4µM	-
Cc1nnc(SCc2cccc(Oc3ccccc3)c2)n1N	-	21	-	-	-	-
O=C(NCCc1cnn(-c2ccccc2)c1)c1cc(COc2c(F)cccc2F)on1	?	27.2	67.6	-	?	-
CC(C)(C)c1ccc(C(=O)Nc2cccc(C(=O)N3CCOCC3)c2)cc1	-	45	57	-	-	-
COCCn1c(=NC(=O)/C=C/c2cccs2)sc2cc(NC(C)=O)ccc21	?	-	-	-	8.3µM	-
Cc1ccnc(NC(=O)C2CCCN(S(=O)(=O)c3cnc[nH]3)C2)c1 (stereo not given)	-	-	-	-	?	-
Cc1cc2oc(=O)cc(CN3CCCCC3)c2cc1C	-	-	-	-	-	-
C(=Nc1ccc2c(c1)Cc1ccccc1-2)c1ccccn1	.	.	.	-	.	.
Cc1csc(NC(=O)CSc2nnc(-c3ccncc3)o2)n1	-	16	-	-	-	-
Cc1noc(C)c1C(=O)N1CCC2(CCCN(C(=O)Nc3ccccc3)C2)CC1	.	.	.	.	.	-
COC(=O)c1[nH]c2ccccc2c1NC(=O)c1c(F)cccc1F	-	-	-	-	-	-
SMILES	Pf growth 48h	Cycloheximide cs	Shiga inhibitor	NS1 function inh	Pf growth 96h	FBPA Giardia inh
CCC1Nc2ncnc(N3CCN(c4ccccc4)CC3)c2N(Cc2ccc(C)cc2)C1=O (stereo not given)	?	.	.	.	12µM	.
Cc1c(/C(O)=C2\C(=O)C(=O)N(CCN(C)C)C2c2ccccc2)cnn1-c1ccccc1 (stereo not given)	-	49.9	110.9	-	-	-
CCC[C@@H]1C[C@@H](C(=O)N[C@H]([C@@H](C)O)[C@H]2O[C@H](SC)[C@H](O)[C@@H](O)C2O)N(C)C1 (stereo not given in full)	0.042µM	-	-	-	0.13µM	-
CCCCc1c(C)nc2cc(-c3ccco3)[nH]n2c1=O	?	34	79	-	?	-
COc1cc(/C=N/NC(=O)CC23CC4CC(CC(C4)C2)C3)cc(Br)c1OCC(=O)N(C)C	13.1µM	-	-	-	?	-
CC(C)N1CCN(Cc2cccn2-c2ccccn2)CC1CCO (stereo not given)	-	-	-	-	-	-
COc1ccccc1NC(=O)C(CC(C)C)NC(=O)C1CCCCC1 (stereo not given)	.	-	-	-	8.28µM	-
CCn1c(CSc2nnc3ccccn23)nc2cc(C(=O)O)ccc21	.	-	-	-	-	-
C[C@@H](NC(=O)[C@@H]1Cc2ccccc2CN1)C(=O)Nc1ccc2c(c1)OCCO2	-	27	67	-	-	-
CC(C)(C)c1ccc(COC(=O)Nc2ccc(F)cc2)cc1	-	19.2	35.2	-	?	-
O=C(O)c1cc(-c2ccc3c(c2)OCO3)nc2ccccc12	.	-	-	-	8.28µM	-
CCOc1ccc(CN(C(=O)c2oc3ccccc3c2C)C2CCS(=O)(=O)C2)cc1 (stereo not given)	-	-	-	-	?	-
Cc1oc2ccc(OCc3ccccc3Cl)cc2c1C(=O)O	-	-	-	-	?	-
Nc1nonc1-c1nc2ccccc2[nH]1	-	-	-	-	.	-
O=C(COC(=O)CNS(=O)(=O)c1c(Cl)cccc1Cl)Nc1cccnc1Cl	-	-	-	-	-	-[12.9 µM]
Cc1ccc(NC(=O)Nc2cccc3ccccc23)cc1	-	-	-	-	-	.
c1ccc(Nc2ncnc3sccc23)cc1	-	-	-	-	-	-
